BAZ2B inh: qHTS Assay for Inhibitors of BAZ2B; Bromodomain adjacent to zinc finger domain protein 2B (Homo sapiens), Q9UIF8; AlphaScreen BAZ2B-H3K14Ac peptide displacement; Potency, µM (doses to about 114 µM), hits mostly inhibitors; 4.4% of 360,000 active; AID 504333, 2011; further: nearly all actives have a fitted effect of over 60% in size
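In this displacement format the biotinylated H3(5-23) peptide acetylated at Lys14 serves as ligand at 50 nM, with BAZ2B at 50 nM in PBS pH 7.4 containing 0.01% Tween-20. Donor and acceptor beads are 10 ug/mL final.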
Sfp PPTase inh: qHTS Assay for Inhibitors of Bacillus subtilis Sfp phosphopantetheinyl transferase (PPTase). 4'-phosphopantetheinyl transferase ffp (Bacillus subtilis), Q9F4F7. Biochemical Sfp PPTase activity, qHTS. Potency, µM, most hits filed as inhibitors. 3.5% of 310,000 active;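 further: the enzyme is Sfp with the accession as filed and its product quenches rhodamine fluorescence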
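Compounds were incubated with enzyme (final 15 nM) for 15 min at room temperature before substrate addition started the reaction. Fluorescence at 525 nm excitation, 598 nm emission was recorded immediately and after 30 minutes.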
G9a inh: qHTS Assay for Inhibitors of Histone Lysine Methyltransferase G9a. G9a H3K9 monomethylation, AlphaScreen, 2 h. Potency, µM (doses to about 102 µM), hits mostly inhibitors. 8.8% of 350,000 active. AID 504332, 2011; further: nearly all actives have a fitted effect of over 75% in size
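Compounds were preincubated with 20 nM G9a for 15 min, after which biotinylated H3K9 peptide (500 nM) and SAM (20 uM) started a 2 h room-temperature reaction. Monomethylated product was quantified by antibody-based AlphaScreen chemiluminescence.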
JMJD2A Tudor inh: qHTS Assay for Inhibitors of JMJD2A-Tudor Domain. AID 504339, 2011. Potency, µM (series often up to 114 µM), usual class: inhibitors. AlphaScreen JMJD2A-Tudor / H3K4me3 peptide binding. Lysine-specific demethylase 4A (Homo sapiens), O75164. 4.4% of 390,000 active; further: nearly all actives have a fitted effect of over 50% in size
L3MBTL1 block: qHTS Assay for the Inhibitors of L3MBTL1 | Lethal(3)malignant brain tumor-like protein 1 (Homo sapiens), Q9Y468 | AlphaScreen L3MBTL1–H3K9me1 peptide binding | Potency, µM (titrated, usually from 57.1 µM), usual class: inhibitors | 0.66% of 230,000 active | AID 485360, 2010; further: nearly all actives have a fitted effect of over 60% in size
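Read-out is AlphaScreen signal from streptavidin donor and nickel chelate acceptor beads (10 ug/mL final each) bridging L3MBTL1 (50 nM) and biotinylated K9-monomethylated H3(1-15) peptide (75 nM), after 30 min compound exposure at room temperature.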
HP1b binding inh: HTS for Inhibitors of HP1-beta Chromodomain Interactions with Methylated Histone Tails | Potency, µM (series often up to 114 µM), most hits filed as inhibitors | 0.56% of 390,000 active | AID 540317, 2011 | Chromobox protein homolog 1 (Homo sapiens), P83916 | AlphaScreen HP1-beta / biotin-H3K9me3 peptide binding; further: nearly all actives have a fitted effect of over 70% in size
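HP1-beta protein (50 nM final) preincubated 30 min at room temperature with biotinylated H3(1-18)K9me3 peptide (50 nM) in PBS pH 7.4, 0.01% Tween-20, then compound added for 30 min. AlphaScreen streptavidin donor/nickel chelate acceptor beads (10 ug/mL final), 30 min dark, luminescence read.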
Numbers stand for hits; 0 = inactive; ? = inconclusive; - = no result shown; ! = repeats disagree; [ ] = dose if it differs, or a comment. In the library only some 12% were active in any assay of this set; here they are far more common. The call rests on the fitted dose curve; in most records, active means well fitted curve in the direction sought with a large enough effect; inconclusive means small, poorly fitted or top-dose-only effect, or another doubt; inactive means no such curve, though single readings can be large; an effect the other way counts as inactive or inconclusive.

SMILES | BAZ2B inh | Sfp PPTase inh | G9a inh | JMJD2A Tudor inh | L3MBTL1 block | HP1b binding inh
Cc1ccc(/C=N\NC(=O)Cn2c(C)nc3ccccc32)o1 | 0 | 0 | 0 | 0 | 0 | 0
CCOc1cc(N2CCOCC2)c(OCC)cc1NC(=O)CN1C(=O)C2C3C=CC(C3)C2C1=O (stereo not drawn) | 0 | 0 | 0 | 0 | 0 | 0
COc1cccc(Cn2c(=O)c(-c3cccs3)nc3cnc(N4CCNCC4)nc32)c1 | - | 18µM | 0[0.501 µM] | - | - | -
CC(C)c1nc(SCC(=O)Nc2ccc(N(C)C)cc2)c2ccccc2n1 | ? | 0 | 8.91µM | ? | 0 | 0
Cc1ccc(/C=N/N2CCN(Cc3ccccc3)CC2)s1 | 7.1µM | 0 | 0[0.501 µM] | 50µM | ? | ?
COC(=O)C1=C(C)N(Cc2ccco2)C(=O)N[C@@H]1c1cccc(C(F)(F)F)c1 | ? | 0 | 89µM | - | 0 | -
CCSc1nc2ccccc2n1CC(N)=O | 0 | 0 | 0 | 0 | 0 | 0
COC(=O)c1cn(CC(=O)N2CCCCCC2)c2ccccc12 | 0 | 0 | 0 | 0 | 0[11.4 µM] | 0
CC1(C)CC(CC(=O)NNc2nc(-c3ccccc3)cs2)C(=O)O1 (stereo not drawn) | 0 | 0 | 0 | ? | 0 | ?
Cc1cc(=O)[nH]c(N/N=C/c2ccc(N(C)C)cc2)n1 | 0 | ? | 0 | 25.1µM | 0 | 0
CCCCc1ccc(/C(C)=N/Nc2cc(N3CCOCC3)nc(C)n2)cc1 | ? | 0 | 0[0.501 µM] | ? | 0[2.29 µM] | 0
COc1ccc(CCNC(=O)C(=O)NCC2OCCN2S(=O)(=O)c2ccc(OC)c(OC)c2)cc1OC (stereo not drawn) | 0 | 0 | 0 | 0 | 0 | 0
CCN(CC)C1CC(=O)N(c2cccc(C)c2)C1=O (stereo not drawn) | 0 | 0 | 11µM | - | 0 | -
O=C(NC(=S)Nc1ccc(O)cc1)C1CCCC1 | 0 | - | 0[12.7 µM] | 0 | 0 | 0
S=c1[nH]nc(-c2ccc(Cl)cc2)n1-c1ccc(Cl)cc1 | ? | 0 | 8.91µM | 0 | 0 | 0
Cc1ccc(C(=O)O)cc1-c1ccc(/C=C2/NC(=O)N(c3ccccc3)C2=O)o1 | 32µM | 22µM | 10µM | 50µM | - | ?
CC(=O)NCCc1c[nH]c2ccc(O)cc12 | - | 0 | 11µM! | 0 | - | 0
Cc1onc(-c2c(F)cccc2Cl)c1C(=O)Nc1cccc(S(=O)(=O)N2CCOCC2)c1 | - | - | - | 0 | 0 | 0
O=C(NCCN1CCNCC1)c1ccccn1 | ? | ? | 45µM | 1.1µM | 0 | 0
FC(F)(F)c1nc2cc3nc4ccccc4[nH]c3cc2n1 | 0 | 0 | 40µM | 0 | 0 | 0
CN(C)c1ccc(CNC(=O)c2ccc(Cn3c(=O)c4cccn4c4cccnc43)cc2)cc1 | 0 | - | 0 | 0 | - | 0
Cc1ccccc1NCc1nc2ccccc2n1C | 0 | 0 | 0 | 0 | - | 0
Nn1c(SCC(=O)Nc2ccccc2F)nnc1-c1cccs1 | 0 | - | 0[2.33 µM] | 0 | 0 | 0
CCCCC(=O)NC(=S)Nc1cccc(NC(=O)c2ccccc2)c1 | 0 | 0 | 50.1µM | 0 | 0 | 0
Cc1nn(CCC(=O)NNC(=S)Nc2ccccc2)c(C)c1Br | 0 | 0 | 12.6µM | 0 | 0 | 0
OCCNCc1cccc(OCc2ccc(Cl)cc2)c1 | 0 | 0 | 0 | 0 | 0 | 0
CCOC(=O)/C(=C\Nc1ccccc1C(F)(F)F)Sc1ncc(C(F)(F)F)cc1Cl | 0 | 0 | 0[12.7 µM] | 0 | - | 0
O=C(CNCCCO)Nc1cc(C(F)(F)F)cc(NC(=O)CNCCCO)c1Cl | 0 | 0 | 11µM | 0 | 0 | 0
CCOc1cccc(C=NCCc2ccc(OC)c(OC)c2)c1O | 0 | 0 | - | 0 | 0 | 0
Cc1ccc(C(=O)Nc2cccc(C(F)(F)F)c2)cc1NC(=O)c1c[nH]c2cc(C(F)(F)F)ccc2c1=O | - | - | - | 0 | 0 | 0
